Experimental data: the supplement of paper PMC7366291
Counter-ions that a name gives are not always drawn. ± gives the standard deviation of the averaged measurements.

What follows are molecules tested on Danio rerio Tg(wt1b:EGFP) embryo, pronephros (assay: pronephric angle neck segment to proximal convoluted tubule (mean of left and right), fold change vs DMSO control; higher = larger pronephric angle). Settings: 25 µM; exposure: 24-48 hpf.
Procedure, shortened: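 Every feature is expressed as a fold change relative to the averaged DMSO-treated embryos of the same day. The exposure ran from 24 to 48 hpf at 28.5°C, with dechorionated Tg(wt1b:EGFP) zebrafish embryos in HEPES-buffered E3 containing 0.003% PTU, 0.5% DMSO and 25 μM compound. Dorsal pronephros images taken in agarose-filled 96-well plates were reduced to maximum projections, on which 16 reference points were set by hand in Fiji for a macro to compute distances and angles. Values more than 2 SD from the feature mean were not used.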

Question: Which “pronephric angle neck segment” value does the source give for `O=P(O)(O)C(O)(Cn1ccnc1)P(=O)(O)O` [Zoledronic acid hydrate] here?
Answer: 0.989 ± 0.0085

Question: Which “pronephric angle neck segment” value does the source give for `CC12CC3CC(C)(C1)CC(N)(C3)C2` [Memantine Hydrochloride] here?
Answer: 0.9526 ± 0.0081

Question: Which “pronephric angle neck segment” value does the source give for `Cc1ccccc1OCC(O)CO` (stereo not drawn) [Mephenesin] here?
Answer: 0.993 ± 0.033

Question: For `COc1cc(N)c(Cl)cc1C(=O)NC1CCN(Cc2ccccc2)CC1` [Clebopride maleate], which “pronephric angle neck segment” value is on record?
Answer: 0.912 ± 0.027

Question: Which “pronephric angle neck segment” value does the source give for `N=C(N)NC(=O)c1nc(Cl)c(N)nc1N` [Amiloride hydrochloride dihydrate] here?
Answer: 0.985 ± 0.023

Question: With `CN(C)C(=O)C(CCN1CCC(O)(c2ccc(Cl)cc2)CC1)(c1ccccc1)c1ccccc1` [Loperamide hydrochloride] as the molecule, how does the “pronephric angle neck segment” value read?
Answer: 1.03 ± 0.065

Question: With `CNCCCC12CCC(c3ccccc31)c1ccccc12` [Maprotiline hydrochloride] as the molecule, how does the “pronephric angle neck segment” value read?
Answer: 1.1 ± 0.058

Question: How did the “pronephric angle neck segment” value turn out when `CCCCOc1ccc(C(=O)CCN2CCCCC2)cc1` [Dyclonine hydrochloride] was run?
Answer: 1.004 ± 0.0035

Question: Which “pronephric angle neck segment” value does the source give for `Cn1c(=O)c2c(ncn2CCO)n(C)c1=O` [Etofylline] here?
Answer: 0.9776 ± 0.00038

Question: For `Nc1ccc(C(=O)NCC(=O)O)cc1` [Aminohippuric acid], which “pronephric angle neck segment” value is on record?
Answer: 0.991 ± 0.018

Question: How did the “pronephric angle neck segment” value turn out when `CCCc1cc(C(N)=S)ccn1` [Prothionamide] was run?
Answer: 1.007 ± 0.0083

Question: With `O=C1[C@H]2CCCC[C@H]2C(=O)N1CCCCN1CCN(c2nsc3ccccc23)CC1` [Perospirone] as the molecule, how does the “pronephric angle neck segment” value read?
Answer: 1.05 ± 0.017

Question: `Nc1ccc(S(=O)(=O)NC(=O)c2ccccc2)cc1` [Sulfabenzamide] was tested. Which “pronephric angle neck segment” value did it give?
Answer: 1.09 ± 0.0044
